{"source": "paper PMC6212790", "about": "“How bacterial xenogeneic silencer rok distinguishes foreign from self DNA in its resident genome”", "note": "Whole data set: some 33,000 sequences, median “e-score” near -0.037, cut for the highest 2% near 0.34. The full list was thinned out, with the highest values kept by preference."}
{"molecular_target": "T1, GST-Rok (full length) (Bacillus subtilis subsp. subtilis str. …, UniProt O34857 1-191)", "T1 sequence": "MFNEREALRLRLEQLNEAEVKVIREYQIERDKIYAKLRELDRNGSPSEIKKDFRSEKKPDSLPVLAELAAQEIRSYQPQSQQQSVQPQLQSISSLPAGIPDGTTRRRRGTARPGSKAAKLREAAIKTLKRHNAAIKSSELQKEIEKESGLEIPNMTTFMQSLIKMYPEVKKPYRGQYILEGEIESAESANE", "assay": "protein binding microarray; Rok is a gene silencer of Bacillus subtilis; high values mean tight binding", "conditions": "protein: recombinant; tags: GST (pTH5325, pDEST15-Magic modified); dsDNA, one strand shown", "in_short": "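Every oligonucleotide joins a 25-mer constant primer to a 35-mer variable part drawn from a de Bruijn sequence of order 10, so each non-palindromic 8-mer appears at least 32 times and each palindromic 8-mer 16 times. The preference for every 8-mer is reported as a unitless, rank-based enrichment score (E-score). This score spans 0.5 for the most favored 8-mer to −0.5 for the most disfavored.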", "units": {"binding signal": "E-score"}}
{"sequence": "ATATAGCA", "binding signal": 0.213}
{"sequence": "GGTAGCGA", "binding signal": 0.0576}
{"sequence": "CAATAGTC", "binding signal": 0.101}
{"sequence": "GGTATTCA", "binding signal": -0.0162}
{"sequence": "ACTGTACT", "binding signal": 0.209}
{"sequence": "AGAAGATG", "binding signal": 0.193}
{"sequence": "ACTAGAAA", "binding signal": 0.344}
{"sequence": "AGTAATTG", "binding signal": 0.29}
{"sequence": "AATTTTAG", "binding signal": 0.222}
{"sequence": "AAGTAGAC", "binding signal": 0.00429}
{"sequence": "AGTTAAAA", "binding signal": 0.197}
{"sequence": "AAATAGCT", "binding signal": 0.379}
{"sequence": "ATAATACA", "binding signal": 0.237}
{"sequence": "CCCGATAC", "binding signal": 0.00567}
{"sequence": "TACTACCA", "binding signal": 0.386}
{"sequence": "CGACTGAC", "binding signal": 0.00526}
{"sequence": "AAGTCCGC", "binding signal": -0.0838}
{"sequence": "CTAAACTC", "binding signal": 0.235}
{"sequence": "ACTAAAAA", "binding signal": 0.21}
{"sequence": "AAGATTAG", "binding signal": 0.197}
{"sequence": "ACTATTGA", "binding signal": 0.288}
{"sequence": "GCAAGTAA", "binding signal": -0.0735}
{"sequence": "CTATCTAA", "binding signal": 0.264}
{"sequence": "GCTGTGAC", "binding signal": -0.0172}
{"sequence": "ATCTACCG", "binding signal": 0.409}
{"sequence": "AGCTACCC", "binding signal": -0.139}
{"sequence": "GATTGCAA", "binding signal": 0.0926}
{"sequence": "AATTTGTA", "binding signal": 0.352}
{"sequence": "ATATACAC", "binding signal": 0.339}
{"sequence": "ATATATCC", "binding signal": 0.18}
{"sequence": "GTAGAAGA", "binding signal": 0.247}
{"sequence": "ATAAATAT", "binding signal": 0.339}
{"sequence": "AGAATCTC", "binding signal": 0.0678}
{"sequence": "CGTAGCGA", "binding signal": 0.0631}
{"sequence": "AGTACGAT", "binding signal": 0.134}
{"sequence": "GTCAACAA", "binding signal": 0.0786}
{"sequence": "CTATAGTA", "binding signal": 0.365}
{"sequence": "ATAAGGAC", "binding signal": -0.2}
{"sequence": "AATATAGC", "binding signal": 0.32}
{"sequence": "CGGAGGAA", "binding signal": -0.194}
{"sequence": "AGACTACG", "binding signal": -0.152}
{"sequence": "CGAGATAG", "binding signal": 0.0866}
{"sequence": "ACTAATAC", "binding signal": 0.265}
{"sequence": "CATTTCTA", "binding signal": 0.288}
{"sequence": "CAAATCTG", "binding signal": -0.00951}
{"sequence": "CCCGGTAG", "binding signal": -0.134}
{"sequence": "GAAGAGTA", "binding signal": 0.266}
{"sequence": "GCTCGAAC", "binding signal": -0.0353}
{"sequence": "ATTATAAA", "binding signal": 0.157}
{"sequence": "GGATGTTA", "binding signal": 0.0229}
{"sequence": "AGTGATAA", "binding signal": 0.145}
{"sequence": "GTATAAGA", "binding signal": 0.199}
{"sequence": "TAGCGTAA", "binding signal": 0.144}
{"sequence": "AATAATGC", "binding signal": 0.352}
{"sequence": "CCTATATC", "binding signal": 0.00873}
{"sequence": "CTCTAGTA", "binding signal": 0.119}
{"sequence": "GACCCAGA", "binding signal": -0.174}
{"sequence": "TGCGGGAA", "binding signal": -0.19}
{"sequence": "CACTTATA", "binding signal": 0.329}
{"sequence": "CCTGGTCA", "binding signal": -0.133}
{"sequence": "CCACTACA", "binding signal": 0.0814}
{"sequence": "AACTTTCG", "binding signal": -0.0406}
{"sequence": "GTGTATAA", "binding signal": 0.246}
{"sequence": "ATAATATA", "binding signal": 0.453}
{"sequence": "CGCCATTC", "binding signal": -0.0796}
{"sequence": "AGTTATAC", "binding signal": 0.329}
{"sequence": "GATATAGA", "binding signal": 0.228}
{"sequence": "AATGTACG", "binding signal": 0.192}
{"sequence": "CGTATTTA", "binding signal": 0.261}
{"sequence": "ACGTATAT", "binding signal": 0.365}
{"sequence": "GGTATTTA", "binding signal": 0.356}
{"sequence": "CGCGTTAG", "binding signal": 0.07}
{"sequence": "CTAATGAC", "binding signal": -0.05}
{"sequence": "CTAGATAG", "binding signal": 0.346}
{"sequence": "CCTACTTC", "binding signal": 0.211}
{"sequence": "TGATAGAA", "binding signal": 0.388}
{"sequence": "CGTGCGGA", "binding signal": -0.0584}
{"sequence": "TAGCAGGA", "binding signal": -0.0921}
{"sequence": "AGAAGCTA", "binding signal": 0.0762}
{"sequence": "ACCTACAG", "binding signal": 0.0467}
{"sequence": "GCTAATTA", "binding signal": 0.325}
{"sequence": "CTATATCA", "binding signal": 0.231}
{"sequence": "GATAGAAA", "binding signal": 0.307}
{"sequence": "ATTATACA", "binding signal": 0.363}
{"sequence": "AGCAGAGA", "binding signal": -0.129}
{"sequence": "CCTTCACA", "binding signal": 0.0629}
{"sequence": "AGTCGGAC", "binding signal": -0.171}
{"sequence": "AAGGACGA", "binding signal": -0.157}
{"sequence": "AAAACGAC", "binding signal": -0.0861}
{"sequence": "ATAGATAA", "binding signal": 0.297}
{"sequence": "CTATACAA", "binding signal": 0.296}
{"sequence": "GGTCTACA", "binding signal": 0.0329}
{"sequence": "AAAATACT", "binding signal": 0.416}
{"sequence": "GGCTAAGA", "binding signal": 0.000408}
{"sequence": "CGGTAATA", "binding signal": 0.372}
{"sequence": "ATTATACC", "binding signal": 0.269}
{"sequence": "GCGCGGTA", "binding signal": 0.073}
{"sequence": "TATATGGA", "binding signal": 0.343}
{"sequence": "AAATATCA", "binding signal": 0.271}
{"sequence": "GTATATAC", "binding signal": 0.432}
{"sequence": "AGTATATA", "binding signal": 0.451}
{"sequence": "AACTAGCT", "binding signal": 0.317}
{"sequence": "AGCCATAT", "binding signal": 0.162}
{"sequence": "AAAGTACG", "binding signal": 0.22}
{"sequence": "GGGCAGCA", "binding signal": -0.184}
{"sequence": "GTACTATA", "binding signal": 0.444}
{"sequence": "GAACAACA", "binding signal": -0.0557}
{"sequence": "GAATAATA", "binding signal": 0.271}
{"sequence": "CCAAACGA", "binding signal": 0.042}
{"sequence": "TATAGAAA", "binding signal": 0.363}
{"sequence": "AACACCGT", "binding signal": 0.146}
{"sequence": "AATACCTA", "binding signal": 0.267}
{"sequence": "AGCTATAG", "binding signal": 0.283}
{"sequence": "CCTATCTA", "binding signal": 0.34}
{"sequence": "GAAAACTA", "binding signal": 0.346}
{"sequence": "AACAACAC", "binding signal": -0.114}
{"sequence": "CGCTGTGA", "binding signal": -0.0511}
{"sequence": "CGAATCTC", "binding signal": -0.0708}
{"sequence": "CTTACCAC", "binding signal": 0.00163}
{"sequence": "ATTTCTAA", "binding signal": 0.303}
{"sequence": "AGATGTAA", "binding signal": 0.17}
{"sequence": "AGTAGGTG", "binding signal": 0.174}
{"sequence": "ACGTCACA", "binding signal": -0.0872}
{"sequence": "AACTACCA", "binding signal": 0.432}
{"sequence": "CATGTACA", "binding signal": 0.317}
{"sequence": "CAAATATC", "binding signal": 0.285}
{"sequence": "CATAATAA", "binding signal": 0.252}
{"sequence": "GGACTATA", "binding signal": 0.0812}
{"sequence": "CCTACTAC", "binding signal": 0.258}
{"sequence": "ACTGCTAG", "binding signal": -0.0701}
{"sequence": "TAAAACGA", "binding signal": 0.111}
{"sequence": "AGACTGGA", "binding signal": -0.123}
{"sequence": "ACTAATTC", "binding signal": 0.359}
{"sequence": "GAAATGTC", "binding signal": 0.126}
{"sequence": "TCCGGTAA", "binding signal": 0.0305}
{"sequence": "CCCAGCGC", "binding signal": -0.157}
{"sequence": "ACTACTCG", "binding signal": 0.187}
{"sequence": "CATACTAC", "binding signal": 0.376}
{"sequence": "CGATATTA", "binding signal": 0.213}
{"sequence": "CATCGTTC", "binding signal": -0.0505}
{"sequence": "GAATATTC", "binding signal": 0.417}
{"sequence": "ATAAGTGA", "binding signal": 0.123}
{"sequence": "GGTACAAC", "binding signal": -0.0759}
{"sequence": "CCTCGATA", "binding signal": -0.188}
{"sequence": "AATCTAAC", "binding signal": 0.189}
{"sequence": "CAATCTAC", "binding signal": 0.365}
{"sequence": "ACCAGTAT", "binding signal": 0.255}
{"sequence": "AGATAGCG", "binding signal": 0.22}
{"sequence": "TACTATAA", "binding signal": 0.439}
{"sequence": "CAAACAAC", "binding signal": 0.00627}
{"sequence": "AATTCTAC", "binding signal": 0.435}
{"sequence": "TATAAATA", "binding signal": 0.397}
{"sequence": "AGTAACAT", "binding signal": 0.242}
{"sequence": "GTTACGTA", "binding signal": 0.169}
{"sequence": "CTATAAAA", "binding signal": 0.23}
{"sequence": "AGAATGAA", "binding signal": 0.111}
{"sequence": "GCAGAACC", "binding signal": -0.0431}
{"sequence": "ATACATAC", "binding signal": 0.372}
{"sequence": "TGGTAGAA", "binding signal": 0.468}
{"sequence": "GCCGCATA", "binding signal": -0.186}
{"sequence": "ATAATAAA", "binding signal": 0.297}
{"sequence": "AGTATAAA", "binding signal": 0.278}
{"sequence": "CTAAGCCA", "binding signal": 0.0287}
{"sequence": "GTTGATCA", "binding signal": -0.00765}
{"sequence": "CTGCCCAC", "binding signal": -0.168}
{"sequence": "GTTTCCAA", "binding signal": 0.0167}
{"sequence": "CTGCTATA", "binding signal": 0.0937}
{"sequence": "ACGAACGA", "binding signal": -0.116}
{"sequence": "AACAGGCG", "binding signal": -0.0571}
{"sequence": "GAGCTAAC", "binding signal": 0.0297}
{"sequence": "ACCTAATA", "binding signal": 0.176}
{"sequence": "CTATAAGA", "binding signal": 0.244}
